Inconclusive results are not listed. Active and inactive are the calls of the source. Unless noted, calls come from the whole dose curve.
Columns and labels:
[1] = Nuclear factor erythroid 2-related factor 2/antioxidant responsive element (Nrf2/ARE) small molecule agonists: luciferase reporter gene qHTS assay in human keratinocytes (AID 1919969); note: nearly all actives have a fitted effect of over 35% in size
[2] = target: Gonadotropin-releasing hormone receptor (Homo sapiens) (UniProt P30968); assay: Human gonadotropin-releasing hormone receptor (GnRHR) small molecule agonists, calcium flux assay in GnRHR-HEK293 cells (AID 1920063); note: nearly all actives have a fitted effect of over 35% in size
Sequence of Gonadotropin-releasing hormone receptor (Homo sapiens) (P30968 whole entry, looked up): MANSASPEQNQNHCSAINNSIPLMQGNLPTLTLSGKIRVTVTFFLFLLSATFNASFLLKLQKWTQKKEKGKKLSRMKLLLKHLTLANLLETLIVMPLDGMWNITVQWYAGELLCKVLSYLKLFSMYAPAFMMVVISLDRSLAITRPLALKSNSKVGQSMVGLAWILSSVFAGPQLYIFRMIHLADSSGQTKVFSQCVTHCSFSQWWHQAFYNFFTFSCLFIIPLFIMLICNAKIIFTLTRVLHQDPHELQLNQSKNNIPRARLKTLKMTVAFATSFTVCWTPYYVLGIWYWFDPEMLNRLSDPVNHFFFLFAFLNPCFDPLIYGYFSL
Summary of the method: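 GnRHR-HEK293, 1500 cells/well, 18 h 37 C/5% CO2; Ca dye 1 h 37 C; cpd pinned (DMSO), agonist mode; kinetic FL 480/540, 3 min, 1 s reads; 15 conc, n=3.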

[3] = target: KiSS-1 receptor (Homo sapiens) (UniProt Q969F8); assay: Human kisspeptin (KISS1R) small molecule agonists, calcium flux assay in KISS1R-HEK293 cells (AID 1920064; active = well fitted activation curve with a large enough effect in the repeat runs)
Sequence of KiSS-1 receptor (Homo sapiens) (Q969F8 whole entry, looked up): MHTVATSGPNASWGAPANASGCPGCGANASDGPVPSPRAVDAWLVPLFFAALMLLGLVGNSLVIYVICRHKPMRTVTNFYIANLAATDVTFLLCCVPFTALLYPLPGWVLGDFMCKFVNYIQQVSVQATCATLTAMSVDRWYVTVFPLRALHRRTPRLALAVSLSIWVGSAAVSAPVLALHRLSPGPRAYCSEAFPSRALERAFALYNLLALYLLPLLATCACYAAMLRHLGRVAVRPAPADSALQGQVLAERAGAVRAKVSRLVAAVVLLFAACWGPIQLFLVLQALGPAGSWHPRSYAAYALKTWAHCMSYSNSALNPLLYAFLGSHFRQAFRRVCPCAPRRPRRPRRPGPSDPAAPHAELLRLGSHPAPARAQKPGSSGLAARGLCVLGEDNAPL
Summary of the method: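 Stable human KISS1R HEK293 line; 18 h plating, 37 C/5% CO2; calcium dye 1 h 37 C; compound pin transfer; kinetic fluorescence Ex/Em 480/540, 3 min.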

[4] = G protein-coupled receptor (GPCR) small molecule agonists, calcium flux assay: HEK293 wild type cell line counter screen (AID 1920065)
Summary of the method: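 Kinetic fluorescence at Ex/Em 480/540, recorded every second over 3 min, served as the read-out after compound addition. Each compound was tested at 15 concentrations in triplicate on cells pre-loaded with calcium dye for 1 h.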

[5] = p53 small molecule agonists, cell-based qHTS assay with human liver microsomes: qHTS cell viability counter screen (AID 1963579); note: nearly all actives have a fitted effect of over 45% in size
Summary of the method: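 p53RE-bla cells (4,000/well) were pre-incubated 5 h at 37 C, then given compounds in DMSO plus human liver microsomes (0.5 mg/mL final) and NADPH (0.5 mg/mL final) for 16 h at 37 C. Viability was read by CellTiter-Glo luminescence.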

[6] = p53 small molecule agonists, cell-based qHTS assay with rat liver microsomes: qHTS cell viability counter screen (AID 1963580); note: nearly all actives have a fitted effect of over 45% in size
Summary of the method: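 p53RE-bla HCT-116 cells (4,000/well) rested 5 h at 37 C, then given Tox21 compounds in DMSO with rat liver microsomes (0.5 mg/mL final) plus NADPH (0.5 mg/mL final) for 16 h at 37 C. Viability read by CellTiter-Glo luminescence after 30 min at room temperature.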

[7] = cAMP Responsive Elements (CRE) small molecule agonists, cell-based qHTS assay (AID 1963590)
Summary of the method: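 HEK 293T CRE-bla, 2,000 cells/well, 18 h preincubation 37 C/5% CO2; cpds (DMSO) pinned, 3 h; LiveBLAzer B/G FRET substrate, 2 h RT.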

[8] = cAMP Responsive Elements (CRE) small molecule antagonists, cell-based qHTS assay (AID 1963591; active = well fitted inhibition curve with a large enough effect in the signal ratio in the repeat runs, not every such curve was filed as active; the % refers to the signal ratio)
Summary of the method: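 Beta-lactamase reporter read by FRET substrate (LiveBLAzer B/G) after 2 h at room temperature. CRE-bla HEK293T cells had received compound plus 0.25 uM (final) NKH477 for 3 h at 37 °C.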

[9] = target: Beta-2 adrenergic receptor (Homo sapiens) (UniProt P07550); assay: Adrenergic beta2 receptor (ADRB2) small molecule antagonists, cell-based qHTS assay (AID 1963592); note: series mostly up to about 92 µM; nearly all actives have a fitted effect of over 50% in size
Sequence of Beta-2 adrenergic receptor (Homo sapiens) (P07550 whole entry, looked up): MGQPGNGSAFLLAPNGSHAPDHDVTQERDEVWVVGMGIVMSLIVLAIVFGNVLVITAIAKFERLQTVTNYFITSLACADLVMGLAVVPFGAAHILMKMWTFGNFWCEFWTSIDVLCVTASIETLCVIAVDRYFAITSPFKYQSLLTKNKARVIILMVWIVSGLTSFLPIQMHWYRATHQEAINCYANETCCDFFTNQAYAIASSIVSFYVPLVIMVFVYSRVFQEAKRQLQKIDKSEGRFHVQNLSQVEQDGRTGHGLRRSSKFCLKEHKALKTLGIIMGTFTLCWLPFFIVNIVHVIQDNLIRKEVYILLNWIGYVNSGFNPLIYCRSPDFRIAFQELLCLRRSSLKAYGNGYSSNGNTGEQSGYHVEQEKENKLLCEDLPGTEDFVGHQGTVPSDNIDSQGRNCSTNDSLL
Summary of the method: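 Cells (CHO, stable ADRB2 overexpression) incubated 18-20hr at 37C; compounds added from DMSO; agonist mix (1nM isoproterenol, 100uM IBMX, 25uM Ro-20-1724) added; 0.5hr RT; d2-cAMP and anti-cAMP-cryptate added; 1hr RT; 665/615 nm read.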

[10] = target: D(2) dopamine receptor (Homo sapiens) (UniProt P14416); assay: Dopamine D2 receptor (DRD2) small molecule agonists, cell-based qHTS assay (AID 1963594); note: nearly all actives have a fitted effect of over 35% in size
Sequence of D(2) dopamine receptor (Homo sapiens) (P14416 whole entry, looked up): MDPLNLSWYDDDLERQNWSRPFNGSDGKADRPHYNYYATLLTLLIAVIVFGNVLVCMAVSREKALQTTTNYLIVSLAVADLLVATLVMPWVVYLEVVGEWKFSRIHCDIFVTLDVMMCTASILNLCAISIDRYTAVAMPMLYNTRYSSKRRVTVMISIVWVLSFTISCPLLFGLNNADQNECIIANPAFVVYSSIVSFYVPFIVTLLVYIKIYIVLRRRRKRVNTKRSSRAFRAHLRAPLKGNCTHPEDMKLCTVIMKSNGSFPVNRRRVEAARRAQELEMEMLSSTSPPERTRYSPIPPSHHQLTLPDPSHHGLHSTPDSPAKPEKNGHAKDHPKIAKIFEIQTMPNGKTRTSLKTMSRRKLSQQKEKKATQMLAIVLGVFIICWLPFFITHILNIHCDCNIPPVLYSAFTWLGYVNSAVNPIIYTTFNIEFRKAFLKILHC
Summary of the method: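 HEK293 cells stably expressing DRD2 were cultured 24 h at 37 C, then given Ro20-1724 (0.1 mM final) and compounds for 10 min at room temperature. NKH477 (200nM) was then added for 30 min. cAMP was read by HTRF.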

[11] = target: D(2) dopamine receptor (Homo sapiens) (UniProt P14416); assay: Dopamine D2 receptor (DRD2) small molecule antagonists, cell-based qHTS assay (AID 1963595; active = well fitted inhibition curve with a large enough effect in the signal ratio in the repeat runs, with a control signal flat; the % refers to the signal ratio)
Summary of the method: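 Human DRD2 antagonist qHTS measuring cAMP by HTRF. The cells are exposed to compound for 10 min, then to NKH477 (200 nM) and quinpirole (12 nM) for 30 min at RT, with Ro20-1724 (0.1 mM) present throughout.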

Measured: Potency

NC(=O)N1c2ccccc2C=Cc2ccccc21
inactive: all assays above
